Activity calls are given as the source filed them. How the source made its calls: active means hit-call score of the fitted dose curve at least 0.9, where 1 is the maximum; inactive means score below 0.9.
Columns and labels:
[1] = BSK_3C_SRB: Viability Assessment in the BioMAP Diversity Plus: 3C Assay (AID 2283023); settings: primary human endothelial cells (HUVEC);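 further: cells read 24 h after compound dosing; fitted both ways against DMSO so a hit may be signal rise or drop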
In short: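 Absorbance at 560 nm of sulforhodamine B-stained (0.1%) total protein served as a cytotoxicity readout in human umbilical vein endothelial cells, 24 h after chemical treatment. Signal was fitted bidirectionally relative to DMSO.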

[2] = read-out: Matrix Metallopeptidase 1 (MMP1), MMP1 (gene 4312); experiment: BSK_BE3C_MMP1: BioMAP Diversity Plus: BE3C Assay for Matrix Metallopeptidase 1 (MMP1) Biomarker Activity (AID 2283024); settings: primary human bronchial epithelial cells; actives raise or lower the signal
In short: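 Primary human bronchial epithelial cells were dosed with test chemicals, and MMP1 levels were measured by ELISA 24 h later. Data were fitted bidirectionally against DMSO as the negative control and activity baseline.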

[3] = BSK_3C_Vis: BioMAP Diversity Plus: 3C Assay for Morphology Visualization (AID 2283025); settings: primary human endothelial cells (HUVEC);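 further: fitted both ways so gain or loss versus DMSO counts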
In short: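 Human umbilical vein endothelial cells in the 3C system were imaged by light microscopy 24 h after chemical dosing to record cell morphology. Activity was fitted bidirectionally against DMSO as negative control and baseline; the endpoint serves as a background control.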

[4] = read-out: Pselectin, SELP (gene 6403); experiment: BSK_4H_Pselectin: BioMAP Diversity Plus: 4H Assay for Pselectin Biomarker Activity (AID 2283026); settings: primary human endothelial cells (HUVEC); actives raise or lower the signal
In short: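 Primary human umbilical vein endothelial cells were exposed to test chemical for 24 h, then cell-surface P-selectin was quantified by ELISA. Activity was fitted bidirectionally against DMSO as negative control and baseline.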

[5] = BSK_4H_SRB: Viability Assessment in the BioMAP Diversity Plus: 4H Assay (AID 2283027); settings: primary human endothelial cells (HUVEC);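 further: cells exposed to compound for 24 h before staining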;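 on AC50: curves fitted both ways versus DMSO so AC50 may be loss or gain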
In short: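 Human umbilical vein endothelial cells were dosed with chemical and, after 24 h, fixed with 10% TCA, stained with 0.1% sulforhodamine B, and read at 560 nm to give total protein as a cytotoxicity measure. Bidirectional fitting relative to DMSO control.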

[6] = BSK_BE3C_SRB: Viability Assessment in the BioMAP Diversity Plus: BE3C Assay (AID 2283028); settings: primary human bronchial epithelial cells
In short: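 Cells (human bronchial epithelial, primary) are treated with chemicals, and after 24 h the parallel cultures are fixed in 10% TCA. These are then stained with 0.1% SRB and read at 560 nm. Gain or loss of signal is fitted relative to DMSO.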

[7] = read-out: Thrombomodulin, THBD (gene 7056); experiment: BSK_3C_Thrombomodulin: BioMAP Diversity Plus: 3C Assay for Thrombomodulin Biomarker Activity (AID 2283029); settings: primary human endothelial cells (HUVEC); actives raise or lower the signal
In short: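 Primary human umbilical vein endothelial cells (3C system) were exposed to chemical for 24 h, then thrombomodulin levels were measured by ELISA. Activity was fitted bidirectionally against the DMSO negative control as baseline.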

[8] = read-out: Urokinase-type plasminogen activator receptor (uPAR), PLAUR (gene 5329); experiment: BSK_4H_uPAR: BioMAP Diversity Plus: 4H Assay for Urokinase-type plasminogen activator receptor (uPAR) Biomarker Activity (AID 2283030); settings: primary human endothelial cells (HUVEC); actives raise or lower the signal
In short: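 Cell-surface uPAR ELISA signal, measured 24 h after dosing human umbilical vein endothelial cells, was analyzed with bidirectional fitting relative to DMSO. Parallel SRB staining of total protein tracked overt cytotoxicity.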

[9] = read-out: Human Leukocyte Antigen - DR isotype (HLADR), HLA-DRA (gene 3122); experiment: BSK_BE3C_HLADR: BioMAP Diversity Plus: BE3C Assay for Human Leukocyte Antigen - DR isotype (HLADR) Biomarker Activity (AID 2283032); settings: primary human bronchial epithelial cells; actives raise or lower the signal
In short: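 Human primary bronchial epithelial cells in the BE3C system were exposed to chemicals for 24 h, after which HLA-DR levels were quantified by ELISA. Activity was fitted bidirectionally, gain or loss of signal, against DMSO as negative control and baseline.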

[10] = read-out: Vascular cell adhesion molecule 1 (VCAM1), VCAM1 (gene 7412); experiment: BSK_4H_VCAM1: BioMAP Diversity Plus: 4H Assay for Vascular cell adhesion molecule 1 (VCAM1) Biomarker Activity (AID 2283033); settings: primary human endothelial cells (HUVEC); actives raise or lower the signal
In short: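 Primary human umbilical vein endothelial cells were exposed to chemicals for 24 h, after which VCAM-1 was quantified by ELISA. Responses were fitted bidirectionally against DMSO as negative control and activity baseline.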

[11] = read-out: Interferon-gamma inducible Protein 10 (IP10), CXCL10 (gene 3627); experiment: BSK_BE3C_IP10: BioMAP Diversity Plus: BE3C Assay for Interferon-gamma inducible Protein 10 (IP10) Biomarker Activity (AID 2283034); settings: primary human bronchial epithelial cells; actives raise or lower the signal
In short: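 Human primary bronchial epithelial cells were exposed to chemicals for 24 hours, after which IP-10 levels were measured by ELISA. Data were fitted bidirectionally against DMSO, which served as the negative control and activity baseline.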

[12] = read-out: Monokine induced gamma interferon (MIG), CXCL9 (gene 4283); experiment: BSK_BE3C_MIG: BioMAP Diversity Plus: BE3C Assay for Monokine induced gamma interferon (MIG) Biomarker Activity (AID 2283035); settings: primary human bronchial epithelial cells; actives raise or lower the signal;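 further: MIG protein measured by ELISA in BE3C cultures after 24 h of dosing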
In short: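 ELISA read-out of MIG in human lung bronchial epithelial primary cultures, 24 h post-dosing. Bidirectional curve fit vs DMSO baseline.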

[13] = read-out: Transforming growth factor beta 1 (TGFb1), TGFB1 (gene 7040); experiment: BSK_BE3C_TGFb1: BioMAP Diversity Plus: BE3C Assay for Transforming growth factor beta 1 (TGFb1) Biomarker Activity (AID 2283036); settings: primary human bronchial epithelial cells; actives raise or lower the signal
In short: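 Human primary bronchial epithelial cells (BE3C system) were dosed with chemical and TGF-b1 levels measured by ELISA at 24 h. Activity was fitted bidirectionally relative to DMSO negative control as baseline.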

[14] = read-out: Plasminogen activator inhibitor-1 (PAI1), SERPINE1 (gene 5054); experiment: BSK_BE3C_PAI1: BioMAP Diversity Plus: BE3C Assay for Plasminogen activator inhibitor-1 (PAI1) Biomarker Activity (AID 2283037); settings: primary human bronchial epithelial cells; actives raise or lower the signal
In short: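 Human primary bronchial epithelial cells were exposed to chemical for 24 h, then PAI-1 was quantified by ELISA. Activity was fitted bidirectionally relative to the DMSO negative control baseline.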

[15] = read-out: Urokinase-type plasminogen activator receptor (uPAR), PLAUR (gene 5329); experiment: BSK_BE3C_uPAR: BioMAP Diversity Plus: BE3C Assay for Urokinase-type plasminogen activator receptor (uPAR) Biomarker Activity (AID 2283039); settings: primary human bronchial epithelial cells; actives raise or lower the signal;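 further: cells exposed to compound for one day before measurement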
In short: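 Primary human bronchial epithelial cells were dosed with chemical and harvested 24 h later; uPAR was quantified by ELISA. Activity was fitted bidirectionally against DMSO as negative control and baseline.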

[16] = read-out: Interleukin-6 (IL6), IL6 (gene 3569); experiment: BSK_CASM3C_IL6: BioMAP Diversity Plus: CASM3C Assay for Interleukin-6 (IL6) Biomarker Activity for (AID 2283040); settings: primary human coronary artery smooth muscle cells; actives raise or lower the signal
[17] = read-out: Tissue plasminogen activator (tPA), PLAT (gene 5327); experiment: BSK_BE3C_tPA: BioMAP Diversity Plus: BE3C Assay for Tissue plasminogen activator (tPA) Biomarker Activity (AID 2283041); settings: primary human bronchial epithelial cells; actives raise or lower the signal;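 further: tPA level quantified by ELISA one day after compound addition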
In short: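 Human primary bronchial epithelial cells were dosed with chemical and tPA biomarker levels measured by ELISA 24 hours later. Activity was fitted bidirectionally against DMSO as negative control and baseline.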

[18] = read-out: Interleukin-8 (IL8), CXCL8 (gene 3576); experiment: BSK_CASM3C_IL8: BioMAP Diversity Plus: CASM3C Assay for Interleukin-8 (IL8) Biomarker Activity (AID 2283042); settings: primary human coronary artery smooth muscle cells; actives raise or lower the signal;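 further: IL-8 protein level quantified by ELISA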
[19] = read-out: Vascular endothelial growth factor receptor 2 (Homo sapiens) (UniProt P35968); experiment: BSK_4H_VEGFRII: BioMAP Diversity Plus: 4H Assay for Vascular endothelial growth factor receptor 2 (VEGFR2) Biomarker Activity (AID 2283031); settings: primary human endothelial cells (HUVEC); actives raise or lower the signal
In short: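 ELISA read-out of VEGFRII in primary human umbilical vein endothelium, taken 24 h after chemical treatment. Responses are expressed relative to DMSO, with bidirectional fitting.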

[20] = read-out: urokinase plasminogen activator (uPA), PLAU (gene 5328); experiment: BSK_BE3C_uPA: BioMAP Diversity Plus: BE3C Assay for urokinase plasminogen activator (uPA) Biomarker Activity (AID 2283038); settings: primary human bronchial epithelial cells; actives raise or lower the signal;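 further: uPA protein level quantified by ELISA in cell cultures; uPA read one day after compound addition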
In short: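 Bronchial epithelial cells (human, primary); chemical 24 h; uPA by ELISA; bidirectional fit vs DMSO. SRB (0.1%, after 10% TCA fixation, 560 nm) in parallel cultures for cytotoxicity.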

Measured: AC50

NC=O
inactive: [1] | [2] | [3] | [4] | [5] | [6] | [7] | [8] | [9] | [10] | [11] | [12] | [13] | [14] | [15] | [16] | [17] | [18]

C=CCCCCCCCCCCCC
inactive: [1] | [3] | [4] | [5] | [6] | [7] | [8] | [19] | [9] | [10] | [11] | [12] | [13] | [14] | [20] | [15] | [16] | [17] | [18]

COc1ccc(C(=O)Nc2nc3ccccc3c(NCc3ccccc3)c2C#N)cc1
active: [1] 8.6 µM | [3] 39 µM
inactive: [4] | [5] | [6] | [7] | [8] | [19] | [9] | [10] | [11] | [12] | [13] | [14] | [20] | [15] | [16] | [17] | [18]

CC(C)c1cccc(C(C)C)c1NC(=O)NS(=O)(=O)c1cc(C(C)(C)O)co1
inactive: [1] | [3] | [4] | [5] | [6] | [7] | [8] | [9] | [10] | [11] | [12] | [13] | [14] | [20] | [15] | [16] | [17] | [18]

COC(=O)[C@H]1[C@H]2C[C@@H]3c4[nH]c5cc(OC)ccc5c4CCN3C[C@H]2C[C@@H](OC(=O)c2cc(OC)c(OC)c(OC)c2)[C@@H]1OC
inactive: [6] | [7] | [19] | [9] | [12] | [14] | [15] | [16] | [17] | [18]
active: [1] 24.9 µM | [4] 25.6 µM | [5] 22.5 µM | [10] 8.36 µM

CCCCc1nc2cccnc2n1Cc1ccc(-c2ccccc2-c2nnn[nH]2)cc1
inactive: [1] | [3] | [4] | [5] | [6] | [7] | [8] | [9] | [10] | [11] | [12] | [13] | [14] | [20] | [15] | [16] | [17] | [18]

NCCOCCOCCN
inactive: [1] | [3] | [4] | [5] | [6] | [7] | [8] | [9] | [10] | [11] | [12] | [13] | [14] | [15] | [16] | [17] | [18]

NC(=Nc1ccccc1)Nc1ccccc1
inactive: [1] | [3] | [5] | [6] | [7] | [8] | [19] | [9] | [10] | [11] | [12] | [13] | [14] | [15] | [16] | [17] | [18]

Reference: PubChem BioAssay (EPA / NIEHS)
